Inconclusive results are not listed. Active and inactive are the calls of the source. The call rests on the fitted dose curve; in most records, active means well fitted inhibition curve with a large enough effect; inconclusive means small, poorly fitted or top-dose-only effect; inactive means flat fitted curve, though single readings scatter.

The record followed here is PubChem BioAssay (NCATS).

Chain of Lysine-specific demethylase 5B (Homo sapiens) (Q9UGL1 whole entry, looked up): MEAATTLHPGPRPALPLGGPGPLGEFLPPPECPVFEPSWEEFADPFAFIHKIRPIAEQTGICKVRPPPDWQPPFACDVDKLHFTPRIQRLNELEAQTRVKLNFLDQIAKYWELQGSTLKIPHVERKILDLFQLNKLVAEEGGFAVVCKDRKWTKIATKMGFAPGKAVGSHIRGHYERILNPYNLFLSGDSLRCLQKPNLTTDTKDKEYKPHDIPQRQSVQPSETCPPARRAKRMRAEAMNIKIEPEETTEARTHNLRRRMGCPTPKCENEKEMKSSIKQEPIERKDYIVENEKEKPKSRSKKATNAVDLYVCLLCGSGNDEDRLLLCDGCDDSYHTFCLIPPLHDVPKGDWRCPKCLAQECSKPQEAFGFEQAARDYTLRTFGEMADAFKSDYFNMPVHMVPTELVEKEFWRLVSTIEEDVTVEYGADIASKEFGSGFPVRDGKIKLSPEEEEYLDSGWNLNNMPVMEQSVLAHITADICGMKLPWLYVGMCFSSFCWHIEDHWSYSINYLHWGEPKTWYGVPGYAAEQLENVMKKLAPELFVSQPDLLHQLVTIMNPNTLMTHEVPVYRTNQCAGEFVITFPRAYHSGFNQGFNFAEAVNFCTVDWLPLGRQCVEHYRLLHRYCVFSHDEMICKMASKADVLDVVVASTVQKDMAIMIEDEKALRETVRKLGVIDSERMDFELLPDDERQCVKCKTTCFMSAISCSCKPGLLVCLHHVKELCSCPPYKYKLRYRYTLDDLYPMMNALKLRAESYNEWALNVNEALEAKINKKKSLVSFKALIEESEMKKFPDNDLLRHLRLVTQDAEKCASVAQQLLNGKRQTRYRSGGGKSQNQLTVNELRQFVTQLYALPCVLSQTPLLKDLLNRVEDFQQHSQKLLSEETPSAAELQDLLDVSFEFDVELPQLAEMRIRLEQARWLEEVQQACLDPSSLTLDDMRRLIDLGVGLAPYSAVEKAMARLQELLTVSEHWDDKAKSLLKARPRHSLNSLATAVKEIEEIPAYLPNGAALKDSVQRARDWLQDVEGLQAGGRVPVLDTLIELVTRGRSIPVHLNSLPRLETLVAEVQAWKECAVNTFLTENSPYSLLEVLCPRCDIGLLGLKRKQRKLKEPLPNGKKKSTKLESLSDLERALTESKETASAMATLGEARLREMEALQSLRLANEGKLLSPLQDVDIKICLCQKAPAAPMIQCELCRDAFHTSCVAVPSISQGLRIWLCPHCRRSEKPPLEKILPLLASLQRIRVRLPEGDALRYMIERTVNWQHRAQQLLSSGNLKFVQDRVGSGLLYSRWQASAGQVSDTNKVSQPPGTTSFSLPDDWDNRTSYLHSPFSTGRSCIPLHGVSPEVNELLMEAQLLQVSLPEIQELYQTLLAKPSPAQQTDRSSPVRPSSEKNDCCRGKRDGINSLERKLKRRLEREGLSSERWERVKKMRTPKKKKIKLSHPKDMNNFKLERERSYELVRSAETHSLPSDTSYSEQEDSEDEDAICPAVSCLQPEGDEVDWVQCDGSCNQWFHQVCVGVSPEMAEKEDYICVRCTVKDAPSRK

The test addresses Lysine-specific demethylase 5B (Homo sapiens) (UniProt Q9UGL1). Description: Optimization screen for KDM5B Histone Demethylases FDH coupled qHTS against the LOPAC library (AID 1347166). The following applies: KDM5B demethylation, FDH-coupled NADH fluorescence (FDH is formaldehyde dehydrogenase); series mostly up to 57.5 µM. From the text:
Assay Submitter (PI): Qin Yan, Ph.D. (Yale University) and Xiaodong Cheng, Ph.D. (MD Anderson)
This project was funded as part of the NCI NEXT Program and Chemical Biology Consortium (CBC)
The histone demethylases, KDM5A and KDM5B catalyze the demethylation of lysine 4 on histone H3 (H3K4me3/2). They
are overexpressed in a variety of cancers and have been implicated in cancer cell growth, metastasis, drug resistance, and tumor growth. KDM5A is amplified and overexpressed in breast and gastric cancer; and is translocated in leukemia. While KDM5B is highly expressed in human mammary tumors and breast cancer cell lines, but not in normal adult breast tissue. Moreover, knockdown of KDM5B leads to upregulation of tumor suppressor genes, including BRCA1. The goal of this project is to employ qHTS to identify selective small molecule inhibitors of KDM5A/B demethylase activity to better understand the role of KDM5 in cancer and to develop novel therapies.
We employed an FDH-coupled assay previously reported by Sakurai et al. to monitor in vitro KDM5 demethylase activity. Compounds showing dose response inhibition are re-acquired, validated, and tested for non-specific interference with the formaldehyde dehydrogenase (FDH) counterscreen. True inhibitors are validated using an AlphaLisa secondary screen, which employs an H3K4(me2-1)-specific antibody to monitor demethylation of a biotin-tagged H3K4(me3) peptide substrate. Inhibitors are profiled against KDM4A and KDM6A AlphaLisa counterscreens to determine level of demethylase specificity; and against the TruHits counterscreen to eliminate non-specific inhibitory activity on the AlphaLISA detection method. Selective inhibitors identified from the primary and secondary screening are tested in cells using immunofluorescence to monitor global H3K4 tri-methylation as a measure of KDM5A/B inhibition. This assay is run against the NCGC Lopac collection of about 1,200 compounds to evaluate its amenability to quantitative High Throughput Screening (qHTS) platform.
Early Translation Branch (ETB)
National Center for Advancing Translational Sciences (NCATS), Rockville, MD
National Institute of Health (NIH), Bethesda, Maryland
[1] Sakurai, M et al. A miniaturized screen for inhibitors of Jumonji histone demethylases. Mol Biosyst. 2010 Feb;6(2):357-64. doi: 10.1039/b912993f. Epub 2009 Oct 8.
1536-well Black, solid bottom, medium binding assay plate is purchased from Greiner Bio-one. The enzymes (KDM5B) and substrate (H3K4me3/2) are provided by the principal investigators. The buffer for this assay is composed of 50mM HEPES at pH 7.5 with 0.01% Tween-20.
FDH coupled qHTS protocol:
Three microliter enzyme mix (buffer + 200nM KDM5BDeltaAP final concentration) is dispensed into the assay plate using the BioRAPTR Flying Reagent Dispenser (FRD; Beckton-Dickenson). Compound (at various final concentration) and control solution is pin transferred to the assay plate using the Kalypsys 1536-pin tool apparatus. The assay plate is incubated for 10 min at room temperature followed by addition of 1uL substrate mix (buffer + 100uM ascorbic acid, 50uM ferrous ammonium sulfate, 12.5uM H3K4Me3, 25uM a-ketoglutarate, 0.25 mM NAD+, 0.25 U/mL formaldehyde dehydrogenase using the FRD yielding a total reaction volume of 4 uL. Initial fluorescence (Read1) is detected using the PerkinElmer ViewLux plate reader equipped with 340 nm excitation and 450 nm emission filters. The final fluorescence (Read2) signal is obtained after 30 min of room temperature incubation. Delta RFU is calculated (Read2 - Read1) and is used to generated dose response curves
Consider `NCCCCCC(=O)O`, for which the result was inactive.

Regarding `COc1ccccc1OCC(O)CN1CCN(CC(=O)Nc2c(C)cccc2C)CC1` (stereo not given), the outcome was inactive. For `Cc1cnc(C(=O)NCCc2ccc(S(=O)(=O)NC(=O)NC3CCCCC3)cc2)cn1`, the result was inactive.

For the compound `CN1CCN2c3ccccc3Cc3ccccc3C2C1` (stereo not given), the outcome was inactive.

As to `CC(C)NCC(O)COc1ccc(CCOCC2CC2)cc1` (stereo not given), the compound was classed as inactive. For the compound `O=C1N(c2ccccc2)c2ccccc2C1(Cc1ccncc1)Cc1ccncc1`, the call was inactive. With `Cc1cn([C@H]2C=C[C@@H](CO)O2)c(=O)[nH]c1=O`, the compound was called inactive. On to `COC(=O)Nc1nc2ccc(C(=O)c3cccs3)cc2[nH]1`, for which the compound was classed as inactive. As to `Clc1ccc2c(c1)C(N1CCNCC1)=Nc1ccccc1O2`, the compound was called inactive.

As for `O=C(C1CCCCC1)N1CC(=O)N2CCc3ccccc3C2C1` (stereo not given), the result was inactive. For the compound `Nc1ccn([C@H]2CC[C@@H](CO)O2)c(=O)n1`, the outcome was inactive.

With `Cc1cc(C(C)(C)C)cc(C)c1CC1=NCCN1`, the compound was called inactive. Take `O=C1c2c(O)ccc(O)c2C(=O)c2c(NCCNCCO)ccc(NCCNCCO)c21`: the compound was called inactive. For `NCCc1cnc[nH]1`, the result was inactive. For `CC[N+](CC)(CC)CCOc1cccc(OCC[N+](CC)(CC)CC)c1OCC[N+](CC)(CC)CC` the value was “inactive”; for `CCCNCC(O)COc1ccccc1C(=O)CCc1ccccc1` (stereo not given), “inactive”. For `NCCS(=O)(=O)O`, the result was inactive.

`Cn1c(=O)c2c(ncn2C)n(C)c1=O`: the outcome was inactive. `Cn1c(=O)c2[nH]cnc2n(C)c1=O`: the result was inactive. As to `CN1CCN(CCCN2c3ccccc3Sc3ccc(Cl)cc32)CC1`, the compound was classed as inactive. Take `CCc1cccc2c3c([nH]c12)C(CC)(CC(=O)O)OCC3` (stereo not given): the call was inactive. With `CN(C)CCC=C1c2ccccc2C=Cc2ccccc21`, the outcome was inactive. Consider `NC12CC3CC(CC(C3)C1)C2`, for which the outcome was inactive. For the compound `CC#C[C@]1(O)CC[C@H]2[C@@H]3CCC4=CC(=O)CCC4=C3[C@@H](c3ccc(N(C)C)cc3)C[C@@]21C`, the compound was called inactive. Turning to `O=c1c(-c2ccc(O)cc2)coc2cc(O)cc(O)c12`, the result was inactive. Take `CNCCCC12CCC(c3ccccc31)c1ccccc12`: the call was inactive.

Take `CC(C(=O)O)c1cccc(C(=O)c2ccccc2)c1` (stereo not given): the result was inactive.

Consider `COc1nc(C)nc(Cl)c1NC1=NCCN1`, for which the result was inactive. For `CN(C)CCOC(c1ccccc1)c1ccccc1` the value was “inactive”.

With `Cn1cnc2c1c(=O)[nH]c(=O)n2C`, the outcome was inactive. As for `Nc1c2c(nc3ccccc13)CCCC2`, the result was inactive. For `O=C(c1ccc(F)cc1)C1CCN(CCn2c(=O)[nH]c3ccccc3c2=O)CC1` the value was “inactive”; for `O=c1[nH]cc(F)c(=O)[nH]1`, “inactive”; for `Nc1nc2c(ncn2COC(CO)CO)c(=O)[nH]1`, “inactive”. `CN1CCN(C2=Nc3cc(Cl)ccc3Nc3ccccc32)CC1`: the call was inactive. In the case of `CN(C)c1nc(N(C)C)nc(N(C)C)n1`, the compound was called inactive. Take `COc1cc2c(c(OC)c1OC)-c1ccc(OC)c(=O)cc1[C@@H](NC(C)=O)CC2`: the outcome was inactive. As for `CC12CC3CC(C)(C1)CC(N)(C3)C2`, the compound was called inactive. With `OCCN1CCN(CCCN2c3ccccc3Sc3ccc(C(F)(F)F)cc32)CC1` the entry was “inactive”. With `Cn1ccc2cc3c(cc21)CCN3C(=O)Nc1cccnc1` the entry was “inactive”.
